GDH-TPI inh = counter-screen for M. tuberculosis FBA inhibitors: GDH-TPI coupled enzymes. GDH-TPI coupled enzyme counterscreen, NADH absorbance. inhibition, % at 4.8 µM. hit rate 1.2% among 360,000. AID 588335; in the data active = inhibition above about 30%;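 also: 0% = DMSO wells and 100% = wells lacking the enzyme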
Mtb FBA inh = Mtb fructose-bisphosphate aldolase inhibition; AID 588726; purified M. tuberculosis FBA, fluorescence read-out; inhibition, % at 1 µM; P9WQA3; hit rate 2.3% among 360,000; in the data active = inhibition above about 27%;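 also: 0% = vehicle and 100% = reference inhibitor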
Target sequence (P9WQA3 whole entry, looked up): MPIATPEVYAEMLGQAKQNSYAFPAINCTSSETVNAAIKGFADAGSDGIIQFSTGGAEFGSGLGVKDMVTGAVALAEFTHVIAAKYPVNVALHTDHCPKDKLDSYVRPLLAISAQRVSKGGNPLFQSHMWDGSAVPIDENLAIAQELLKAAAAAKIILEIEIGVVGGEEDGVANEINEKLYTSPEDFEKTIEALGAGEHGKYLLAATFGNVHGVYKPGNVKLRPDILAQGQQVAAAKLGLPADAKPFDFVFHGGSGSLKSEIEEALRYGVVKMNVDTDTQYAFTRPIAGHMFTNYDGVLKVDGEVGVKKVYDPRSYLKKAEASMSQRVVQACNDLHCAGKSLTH
Mtb bLac sens = beta-lactam sensitization of Mtb H37Rv | AID 434955 | inhibition, % at 25 µM | hit rate 0.27% among 330,000 | M. tuberculosis H37Rv growth with meropenem, percent inhibition; call rule not given here;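 also: growth measured after seven days incubation then overnight dye step; 0% = bacteria only wells and 100% = bacteria with antibiotic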
Mtb hypoxia rep = reduces hypoxia-regulated biosensor signal in M. tuberculosis. M. tuberculosis hypoxia-regulated fluorescent reporter, fluorescence. fluorescence inhibition, % (no concentration beside the values). hit rate 0.1% among 300,000; in the data active = fluorescence inhibition mostly above about 23%, no sharp cut-off; inactive = mostly below about 17%
DUSP3 inh = inhibitors of human VHR1 phosphatase (DUSP3). P51452. recombinant VHR phosphatase, pNPP absorbance. inhibition, % at 13.3 µM. hit rate 0.52% among 290,000; in the data active = inhibition above about 50%
* hit, by the source's call; x = no result shown; + = active, no number. Hits are enriched below; roughly 3.6% of the tested compounds scored in any of these assays.

SMILES	GDH-TPI inh	Mtb FBA inh	Mtb bLac sens	Mtb hypoxia rep	DUSP3 inh
Cc1[nH]c2ccccc2c1/C=N\NC(=O)c1ccco1	56.7*	-2.8	-3.1	x	-1.9
N#Cc1c2c(c(NCCOCCO)n3c1nc1ccccc13)CCCC2	9.8	15.5	-4.0	7.3	8.6
Cc1noc(/C=C/N(C)C)c1S(=O)(=O)N1CCCC(C(=O)NC2CCCCC2C)C1 (stereo unspecified)	62.5*	-1.7	2.1	10.2	-4.4
Nc1ccc(C(=O)N/N=C/c2cn(Cc3ccc(F)cc3)c3ccccc23)cc1	32.8*	1.9	8.3	x	18.7
COc1ccc(C=NNC(=O)c2ccn[nH]2)cc1CN1CCOCC1	x	x	x	13.0	x
COc1cc(/C=N/N=C(\N)c2nonc2N)cc(OC)c1O	36.1*	-2.5	-4.3	x	7.7
CC(=NN1CCN(Cc2ccc(Cl)cc2)CC1)c1ccc([N+](=O)[O-])cc1	x	x	x	-2.7	x
CCc1c(C)c2ccc(O)c(CN3CCCC3)c2oc1=O	34.5*	x	6.1	0.9	-11.8
CC(=O)Nc1ccc2ccc3cccc4ccc1c2c34	33.6*	17.9	7.9	x	-0.1
Cc1nc2ccccn2c1C(=O)N/N=C/c1ccc([N+](=O)[O-])o1	1.3	-7.0	99.2	x	15.5
Cn1c(C(=O)NCC2CCCO2)cc2c(=O)n3ccccc3nc21 (stereo unspecified)	13.8	+	-4.3	7.6	3.8
N#CC(C#N)=CNc1cccnc1	43.0*	5.3	-7.9	7.6	-0.9
CC(=O)n1cc(/C=N/NC(=O)c2ccccc2O)c2ccccc21	16.9	-1.9	-0.8	x	-1.2
CCc1cc(=O)oc2c(CNCc3c(F)cccc3Cl)c(O)ccc12	11.2	+	1.3	6.8	-5.7
O=C(O)c1cccc(NN=Cc2sc(N3CCOCC3)nc2-c2ccccc2)c1	x	x	x	18.1	x
N#C/C(=C\c1ccc[nH]1)C(=O)NCC1CCCO1 (stereo unspecified)	34.5*	0.6	6.6	-1.6	17.9
CCCC(=O)Nc1cc(-c2cn3cccnc3n2)ccc1OC	16.8	19.0	x	1.0	-22.2
Cc1ccsc1C1Nc2ccccc2C(=O)N1O (stereo unspecified)	0.0	0.3	-1.7	2.3	5.0
CC1C(=O)OC2CC34C5CC(C(C)(C)C)[C@]36C(OC(=O)C6O)O[C@@]4(C(=O)O5)[C@]21O (stereo partly specified)	x	x	x	0.4	x
Nc1ccc(C2(c3ccc(N)cc3)C(=O)Nc3ccccc32)cc1	0.0	2.5	2.3	5.4	52.7*
Cc1onc(-c2ccccc2)c1C(=O)N/N=C/c1ccc(O)c([N+](=O)[O-])c1	34.9*	-7.2	-0.5	x	9.2
COc1ccc(/C=C(\NC(=O)c2ccccc2)C(=O)N/N=C/c2ccncc2)cc1	49.5*	0.1	-1.4	x	47.9
COCCN1C=C(C(=O)OC)C(c2ccccc2Cl)C(C(=O)OC)=C1	0.0	+	4.8	8.1	7.8
CC(CC(=O)Nc1ccc(N(C)C)cc1)=NNC(=O)Cc1csc(N)n1	x	x	x	13.3	x
CCOc1ccc(S(=O)(=O)NN=C2CC(c3ccccc3)Oc3ccccc32)cc1 (stereo unspecified)	x	x	x	-0.7	x
SMILES	GDH-TPI inh	Mtb FBA inh	Mtb bLac sens	Mtb hypoxia rep	DUSP3 inh
N#Cc1nc(Cc2ccccc2)oc1N1CCC(C(N)=O)CC1	2.3	-2.0	-15.8	8.6	4.0
N#Cc1ccc(-c2nc3ccc(Cl)cn3c2Cc2cccc(Cl)c2)cc1	x	16.1	x	x	x
COc1cc(/C=C(\C#N)C(=O)Nc2cccc(C(=O)O)c2)ccc1OCc1ccc(F)cc1	36.3*	-0.4	8.5	10.2	5.1
COc1cc(/C=N/NC(=O)c2cc(-c3ccco3)nc3ccccc23)cc(OC)c1O	46.8*	-1.9	-2.9	x	-2.5
C(/C=C/c1ccco1)=N/N1CCN(c2ccccc2)CC1	46.6*	-2.9	34.9	x	35.8
CCc1ccc(Nc2cnn(C34CC5CC(CC(CC(=O)O)(C5)C3)C4)c(=O)c2Cl)cc1	15.8	3.1	0.6	3.5	3.9
CN(CCC=C1c2ccccc2CSc2ccccc21)CCCO	x	x	x	7.4	x
C=CCOC(=O)COc1ccc2c(C)c(CC)c(=O)oc2c1	-1.9	64.2*	98.5	3.6	2.4
Cc1occc1C(=O)N/N=C/c1ccc(N(C)C)cc1	80.7*	11.6	-8.8	x	21.7
O=C(COc1ccccc1)NN=Cc1ccc(O[C@@H]2O[C@H](CO)[C@@H](O)[C@H](O)[C@H]2O)cc1	x	x	x	-6.1	x
N=c1c(C(=O)NCc2ccco2)cc2c(=O)n3ccccc3nc2n1C1CCCC1	13.4	+	-7.8	10.4	40.9
CCCc1c(C)c2ccc(OCC(C)=O)cc2oc1=O	3.9	124.1*	51.1	x	-8.2
Cc1cc(/C=C2\C(=O)NN(c3ccccc3)C2=O)c(C)n1-c1ccccc1O	33.8*	-3.3	-1.6	7.5	18.8

Screening data (PubChem)
